HCMV antiviral: qHTS Assay for inhibitors of the human cytomegalovirus (HCMV). AID 1259415, 2018. HFF cells, HCMV-luciferase reporter, 72 h; active compounds read low. activity change, negative = inhibition, % at 57.5 µM. actives 4.5% (n = 410,000); in the data active = activity change below about -60%; inconclusive = no clear call, values can overlap the other calls; inactive = above about -39%
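HFF cells seeded 16 h at 37C, treated with compounds, infected with luciferase-reporter HCMV at MOI 1 PFU/cell; luciferase read at 72 h post infection, normalized to buffer-only and Salinomycin controls.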
Vaccinia Venus: qHTS for Stage-Specific Inhibitors of Vaccinia Orthopoxvirus: Venus Reporter Primary qHTS; Vaccinia virus Venus reporter expression, fluorescence; Potency, µM (doses to about 36.5 µM), hits mostly inhibitors; actives 0.46% (n = 330,000); AID 720580, 2013; calls by dose curve; tested in A549 cells; also: nearly all actives have a fitted effect of over 30% in size
FMDV antiviral: High Throughput Screening for Foot and Mouth Disease Virus Antivirals | FMDV antiviral cell-based qHTS | Potency, µM (highest dose often 57.9 µM), usual class: inhibitors | actives 1.2% (n = 410,000); calls by dose curve; tested in HEK293T cells; also: read-out not given here; nearly all actives have a fitted effect of over 45% in size
Marburg entry inh: qHTS for inhibitors of binding or entry into cells for Marburg Virus | Marburg virus pseudotyped entry inhibition, cell reporter | Potency, µM (highest dose often 37.8 µM), usual class: inhibitors | actives 1.8% (n = 300,000); calls by dose curve; tested in HEK293 cells
LASV entry inh: qHTS for Inhibitors of binding or entry into cells for Lassa Virus; Lassa virus pseudotype entry inhibition, cell reporter; Potency, µM (series often up to 37.9 µM), actives largely listed as inhibitors; actives 1.2% (n = 300,000); AID 540256, 2011; calls by dose curve; tested in HEK293 cells; also: nearly all actives have a fitted effect of over 50% in size
Vaccinia mCherry: qHTS for Stage-Specific Inhibitors of Vaccinia Orthopoxvirus: mCherry Reporter Primary qHTS; actives 0.63% (n = 310,000); Vaccinia virus mCherry reporter infection, fluorescence; Potency, µM (titrated, usually from 36.5 µM), hits mostly inhibitors; calls by dose curve; tested in A549 cells; also: nearly all actives have a fitted effect of over 35% in size
Each line names hits and unclear results; the compound was inactive in the other large screens. Hits are enriched below; roughly 6.5% of the tested compounds scored in any of these assays.

O=C(Nc1ncc(Cc2ccccc2)s1)C1CCCO1 (centres undefined)	Marburg entry inh inconclusive, LASV entry inh 14.6µM
C[C@H]1CN([C@@H](C)CO)C(=O)CCCn2cc(nn2)CO[C@@H]1CN(C)C(=O)c1ccc2ccn(C)c2c1	none (no result: Vaccinia Venus, FMDV antiviral, Marburg entry inh, LASV entry inh, Vaccinia mCherry)
Cc1cc(C)c(S(=O)(=O)Nc2cc(-c3cn4ccccc4n3)ccc2C)cc1C	LASV entry inh inconclusive
CC1CC(Nc2ccccc2)c2ccccc2N1C(=O)c1ccccc1F (centres undefined)	HCMV antiviral -66.7, FMDV antiviral inconclusive (no result: Vaccinia Venus, Marburg entry inh, LASV entry inh, Vaccinia mCherry)
CCC(=O)N1CCN(c2ccnc3cc(Cl)ccc23)CC1	HCMV antiviral inconclusive
C=CCn1c(=O)[nH]c2cc(C(=O)N3CCN(c4ccc(C(C)=O)cc4)CC3)ccc2c1=O	FMDV antiviral 14µM, LASV entry inh inconclusive (no result: Vaccinia Venus, Vaccinia mCherry)
CNc1nc(C(=O)O)nc(N2CCOCC2)n1	HCMV antiviral -105
CN1CCCCC(NC(=O)c2ccc(F)cc2)C1=O (centres undefined)	none (no result: Vaccinia Venus, FMDV antiviral, Marburg entry inh, LASV entry inh, Vaccinia mCherry)
CCOc1ccc(-c2nonc2NC(=O)c2oc3c(C)c(C)ccc3c2C)cc1OCC	none
Cc1ccc(C(=O)Nc2cccc(-c3nc(CNC(=O)c4ccc(F)cc4Cl)c(C)o3)c2)s1	Vaccinia Venus inconclusive, Vaccinia mCherry inconclusive (no result: HCMV antiviral, Marburg entry inh, LASV entry inh)
COc1cccc(C(=O)Nc2ccc(Oc3cccc(C(F)(F)F)c3)nc2)c1	HCMV antiviral -74, Vaccinia Venus inconclusive, Marburg entry inh 8.9µM, LASV entry inh inconclusive
CCN(CC)Cc1c(O)ccc2occ(C(=O)c3ccc(OC)cc3)c12	Marburg entry inh inconclusive, LASV entry inh inconclusive (no result: Vaccinia mCherry)
CC(=O)NC(CC(=O)NC(C)c1ccc(Cl)cc1Cl)c1ccccc1 (centres undefined)	none
c1csc(-c2nnc(NC3CCCCC3)c3ccccc23)c1	Vaccinia Venus inconclusive, FMDV antiviral 39.8µM, Marburg entry inh inconclusive, Vaccinia mCherry inconclusive
COc1cc(CN2CCC(C(=O)NCC(C)(C)CN(C)C)CC2)ccc1OCc1ccccc1	HCMV antiviral -94 (no result: Vaccinia Venus, Marburg entry inh, LASV entry inh, Vaccinia mCherry)
COc1cccc(CNc2ccc3[nH]c(=O)[nH]c3c2)c1OCc1ccc(F)cc1	FMDV antiviral inconclusive, Marburg entry inh inconclusive, Vaccinia mCherry inconclusive
CC(=O)c1cccc(NC(=O)CN2C(=O)c3ccccc3Sc3ncccc32)c1	FMDV antiviral 39.8µM (no result: Marburg entry inh)
CN(C)CCNC(=O)COc1ccc(C23CC4CC(CC(C4)C2)C3)cc1	HCMV antiviral -67.7, Vaccinia Venus inconclusive, Marburg entry inh 3.98µM, LASV entry inh inconclusive
O=[N+]([O-])c1cc([N+](=O)[O-])c(Oc2cc(Cl)cc(Cl)c2)cc1NN1CCCCC1	HCMV antiviral -78, Vaccinia mCherry inconclusive (no result: Marburg entry inh, LASV entry inh)
CCc1ccccc1NC(=O)CN1CCN(C(=O)CNC(=O)Cc2cccc3ccccc23)CC1	FMDV antiviral inconclusive (no result: Vaccinia Venus, Marburg entry inh, LASV entry inh, Vaccinia mCherry)
O=C(NCC(c1ccco1)N1CCc2ccccc2C1)c1ccc(Cl)c([N+](=O)[O-])c1 (centres undefined)	LASV entry inh inconclusive
CC(CCN1CCCc2nc(C)c(C)cc21)=NOC[C@@H](O)[C@H]1O[C@@H]2OC(C)(C)O[C@H]2[C@@H]1O	LASV entry inh inconclusive (no result: HCMV antiviral, Vaccinia Venus, FMDV antiviral, Vaccinia mCherry)
O=C(c1cccc(Cl)c1)N1c2nc(-c3ccco3)nn2C2(CCCCC2)[C@@H]2CCCC[C@@H]21	none
CCCCCCCCC(c1nc2ccccc2[nH]1)N1CCN=C1c1cc2ccccc2[nH]1 (centres undefined)	HCMV antiviral -103, Vaccinia Venus inconclusive, Vaccinia mCherry inconclusive (no result: Marburg entry inh, LASV entry inh)
CCN(CC)C(=O)c1cccc(-c2csc(C(C)(O)c3ccc(OC)cc3)n2)c1 (centres undefined)	HCMV antiviral inconclusive (no result: Marburg entry inh, LASV entry inh)
Cc1cccc(-n2nnnc2SCC(=O)Nc2ccc(N3CCN(C)CC3)cc2)c1	HCMV antiviral -66 (no result: Vaccinia Venus, Marburg entry inh, LASV entry inh, Vaccinia mCherry)
Cc1ccc(C)c(NC(=O)CSc2nnc(-c3cc4occc4n3C)n2-c2ccccc2C)c1	LASV entry inh inconclusive (no result: Marburg entry inh)
CC(C)(C)c1ccc(C(=O)NCc2nnc(SCC(=O)N3CCCC3)o2)cc1	none (no result: Marburg entry inh, LASV entry inh)
COCCNC(=O)c1cc2oc3ccccc3c2n1C	none (no result: Vaccinia Venus, Vaccinia mCherry)
CCC1CN(CCC(=O)N2CCCN(C(=O)c3ccco3)CC2)Cc2cc(OC)ccc2O1 (centres undefined)	none (no result: HCMV antiviral, Marburg entry inh, LASV entry inh)
CCc1ccccc1NC(=O)C1CCCN(S(=O)(=O)c2ccc3[nH]c(=O)ccc3c2)C1 (centres undefined)	none (no result: Marburg entry inh)
CCOC(=O)c1oc2ccc(CNC3CCCCC3)c(Cl)c2c1C	Marburg entry inh 7.3µM, LASV entry inh inconclusive (no result: FMDV antiviral)

Screening results (PubChem BioAssay)
